Bioassay records: PubChem, several laboratories
CSC inhib – cancer stem cell viability inhibitors, primary screen, luminescence | AID 2717, 2010 | inhibition, % at 7.5 µM | 300,000 tested, 1.1% active | cancer stem cell-like cells viability; in the data active = inhibition above about 75%; inconclusive = no clear call, values can overlap the other calls; tested in HMLE shEcad cells
697 NFkB inh – inhibitors of PMA/ionomycin-induced NF-kB reporter, 697 cells, primary screen, B-cell NF-kB inhibitor project, cell-based, luminescence, uHTS; 697 B-cell NF-kB luciferase reporter, 16 h; inhibition, % at 4 µM; 330,000 tested, 0.33% active; AID 435022, 2010; in the data active = inhibition above about 35%
Beta cell apopt – inhibitors of cytokine-induced beta cell apoptosis, primary screen, luminescence; INS-1E cytokine-induced death, ATP luminescence, 48 h; percent of positive-control rescue, neutral wells zero; protection from apoptosis, % (test concentration not listed); AID 435005, 2010; 300,000 tested, 0.8% active;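 active = Every replicate reaches about 75%, or at least half do and their mean reaches it too, limit read from the data; inconclusive = At least half of replicates reach the limit but their mean does not; inactive = Under half of replicates reach the limit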;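 note: 0% = cytokine-treated negative control wells and 100% = positive control rescue; higher means more ATP so stronger rescue from cytokine killing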
Mdm2-MdmX inh – inhibitors of human Mdm2-MdmX association, primary screen, cell-based, luminescence, split luciferase, SaOS-2, uHTS; SaOS-2 split-luciferase Mdm2/MdmX complementation; inhibition, % at 8 µM; 330,000 tested, 3% active; AID 485346, 2010;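 active = inhibition of at least 50% at 8 µM in the primary screen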
Jurkat NFkB inh – inhibitors of induced NF-kB luciferase reporter, primary screen, TCR NF-kB activation inhibitor project, cell-based, luminescence, uHTS | Jurkat, PMA/ionomycin-induced NF-kB luciferase reporter | inhibition, % at 4 µM | 330,000 tested, 0.53% active; in the data active = inhibition above about 50%
Gli-Sufu block – Gli-Sufu pathway antagonists, primary screen, luciferase luminescence, Sufu-KO-LIGHT cells, uHTS; Sufu-KO-LIGHT fibroblasts, Gli luciferase reporter luminescence; inhibition, % at 5 µM; 340,000 tested, 0.74% active;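 active = inhibition above about 55%, limit read from the data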;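 note: 0% = DMSO-treated cells and 100% = wells with medium but no cells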
Jurkat NFkB conf – PMA/ionomycin-induced NF-kB reporter inhibitors, Jurkat retest, confirmation, T-cell NF-kB inhibitor project, cell-based, luminescence, single concentration | 2,700 tested, 27% active | AID 435020, 2010 | shares compounds with Jurkat NFkB inh | inhibition, % at 4 µM | Jurkat NF-kB luciferase, 16 h;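 active = inhibition reaching about 45% at 4 µM in either replicate, limit read from the data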;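 note: plate controls were PMA/ionomycin stimulated DMSO wells for no effect and unstimulated DMSO wells for full effect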
An asterisk follows results filed as active; ? = inconclusive; · = not tested or not shown. Rows were chosen to be rich in hits. Some 4.5% of all compounds tested hit in one or more screens of this group.

SMILES | CSC inhib | 697 NFkB inh | Beta cell apopt | Mdm2-MdmX inh | Jurkat NFkB inh | Gli-Sufu block | Jurkat NFkB conf
Fc1ccccc1Cn1nnc(-c2ccc3c(c2)OCO3)n1 | · | -149.6 | -8.4 | -151.2 | -162.4 | -149.7 | -127.2
CC(=O)O[C@H]1C(=O)[C@]2(C)[C@H]([C@H](OC(=O)c3ccccc3)[C@]3(O)C[C@H](OC(=O)[C@H](O)[C@@H](NC(=O)c4ccccc4)c4ccccc4)C(C)=C1C3(C)C)[C@]1(OC(C)=O)CO[C@@H]1C[C@@H]2O | 49.8 | -18.5 | 17.3 | 45.3 | 70.9* | 42.9 | 64.8*
COC(=O)COc1cccc2c(=O)n(CC(=O)N3CCC(C)CC3)ccc12 | 11.3 | 3.2 | -0.8 | 3.8 | -10.0 | 8.2 | ·
O=C(Nc1nc(-c2nc3ccccc3s2)cs1)C1CC1 | -0.4 | -187.0 | -0.3 | -206.9 | -170.5 | -157.2 | -110.6
C=CCC[C@H](Cc1ccc(F)cc1)C(=O)OC[C@@H](Cc1c[nH]c2ccccc12)NC(=O)[C@@H](CC=C)CC(=O)NCCO | · | -14.4 | 0.2 | 29.5 | -10.4 | -6.0 | ·
O=[N+]([O-])c1ccc(N/N=C/c2ccccc2O)cc1 | 62.1 | -32.8 | 16.4 | -30.2 | 60.7* | 21.8 | -30.6
O=c1[nH]c(/C=C/c2cccc3ccccc23)nc2ccccc12 | 6.2 | 11.7 | 40.8 | 44.1 | -22.2 | -38.3 | ·
O=C(OCC(=O)c1ccc(Cl)s1)c1ccc(CO)cc1 | -1.0 | 0.0 | -2.2 | -8.1 | 4.6 | -6.6 | ·
CCOC(=O)c1c(NC(=O)COC(=O)/C=C/c2ccccc2)sc(C(=O)NC)c1C | -6.4 | -27.0 | 2.5 | 20.5 | -6.7 | 2.1 | ·
O=C(NC1C=CS(=O)(=O)C1)c1sc2ccccc2c1Cl (centres undefined) | 7.8 | -4.3 | -18.2 | 48.1 | 55.7* | 7.4 | 17.9
Cc1ccsc1C(=O)C1CCCN(Cc2cn(C)nc2-c2ccccc2)C1 (centres undefined) | -7.8 | 2.6 | 11.1 | 15.9 | -3.3 | 21.7 | ·
CCOC(=O)N/N=C/c1c(C)nn(-c2cccc(C(F)(F)F)c2)c1Cl | 67.5 | -43.9 | 35.4 | 35.0 | 51.2* | 19.1 | 46.5
COC(=O)C(CC(=O)c1ccc(Br)cc1)n1nc(C)cc1C (centres undefined) | 12.3 | -18.5 | -2.8 | 1.8 | -12.8 | -1.1 | ·
Cc1ccc(-c2[nH]c3cc(C(=O)NCCCn4ccnc4)ccc3c(=O)c2O)cc1 | -3.8 | 9.8 | -0.2 | 15.4 | 9.4 | -8.0 | ·
CCc1ccc(NC(=O)c2noc3c2CCC3)cc1 | -6.3 | -228.9 | 0.0 | -59.8 | -134.5 | -90.6 | ·
Cc1cccc2cc(C#N)c(SCCN3CCCCC3)nc12 | 0.5 | -16.2 | 36.7 | -0.4 | -0.8 | 6.5 | ·
Clc1ccc2nc3c4ccccc4cnn3c2c1 | 13.5 | -173.8 | 0.3 | -199.3 | -160.3 | -41.9 | -120.5
CCn1cc(C(=O)NCCCOC(C)C)c(=O)c2cc(S(=O)(=O)N3CCCC3)ccc21 | 10.1 | -28.2 | 7.9 | 1.4 | -5.5 | -23.4 | ·
CC(C)C(=O)Nc1cc(S(=O)(=O)N2CCOCC2)ccc1N1CCCCC1 | -17.8 | -3.4 | -3.9 | -10.9 | -3.5 | 1.1 | ·
COc1cccc(OCC(=O)N2CCCc3ccccc32)c1 | -4.9 | -4.2 | 7.6 | -34.7 | -6.4 | 12.2 | ·
O=C(O)c1ccc(N/N=C/c2cc3ccccc3nc2Cl)cc1 | 0.9 | -150.6 | -6.6 | -4.6 | -12.2 | -37.3 | ·
NC(=O)C1C(=O)c2ccccc2C1(C[N+](=O)[O-])c1ccccc1 (centres undefined) | · | · | · | · | · | -41.5 | ·
C=CCn1c(CSc2ccccc2[N+](=O)[O-])n[nH]c1=S | -16.6 | -13.4 | -6.4 | 8.7 | -0.8 | -12.8 | ·
COc1cccc(CNC(=O)c2cc(S(=O)(=O)N3CCOCC3)cn2C)c1 | -1.3 | -13.2 | -3.8 | 17.9 | -15.2 | 9.6 | ·
Cc1cccnc1NC(=O)c1nn(C)c2c1CS(=O)(=O)c1ccccc1-2 | -11.2 | 2.3 | 3.6 | 1.1 | -0.2 | 26.1 | ·
Cc1cc(C(=O)Nc2nc3c(s2)CCCC3)cs1 | 85.9* | 0.3 | 14.2 | -159.8 | -164.8 | -32.8 | -97.1
Cc1ccc(-n2c(C)cc(/C=C3\SC(=O)NC3=O)c2C)cc1 | 1.9 | -183.4 | 10.1 | -192.5 | -84.3 | -85.7 | ·
Cc1cccc(Sc2ccc([N+](=O)[O-])cc2[N+](=O)[O-])n1 | 30.4 | -3.4 | 2.7 | 27.8 | -10.9 | -3.2 | ·
